Consider ten compounds from PubChem BioAssay (NCI).

Test [1] in a line: NCI Yeast Anticancer Drug Screen. Data for the rad50 strain (AID 155).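 Also: 0% = growth of vehicle-only cultures of the same strain.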 The settings on record: S. cerevisiae rad50 strain growth inhibition, active compounds read high. In short, it runs like this:
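Vehicle-treated cultures provide the reference for the growth inhibition reported for compound-exposed, repair-deficient yeast.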

The nature of test [2]: NCI Yeast Anticancer Drug Screen. Data for the mec2-1 strain (AID 157). The settings on record: S. cerevisiae mec2-1 strain, active compounds read high. An outline of the steps: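 Test agents were screened against the mec2-1 yeast strain, with defined DNA repair or cell cycle alteration. Growth was scored as inhibition against vehicle-only controls.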
Test [3] in a line: NCI Yeast Anticancer Drug Screen. Data for the sgs1 mgt1 strain (AID 161).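 Also: 0% = growth of cultures given vehicle only.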 The following applies: S. cerevisiae sgs1 mgt1 strain, active compounds read high. An outline of the steps: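 Read-out: growth inhibition vs vehicle controls. Cells: mutant yeast strain deficient in DNA damage repair.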
A short description of test [4]: NCI Yeast Anticancer Drug Screen. Data for the cln2 rad14 strain (AID 165).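 Also: 0% = growth equal to vehicle treated cultures.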 The following applies: S. cerevisiae cln2 rad14 strain, active compounds read high. In short, it runs like this:
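Growth of compound-exposed yeast (cln2 rad14 genotype) measured and expressed as inhibition relative to vehicle.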

The nature of test [5]: NCI Yeast Anticancer Drug Screen. Data for the bub3 strain (AID 167). The following applies: S. cerevisiae bub3 mutant strain, active compounds read high. An outline of the steps:
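Mutant yeast screening strain plus compound; vehicle-treated cultures serve as the 0% inhibition reference.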

Test [6] is described as follows: NCI Yeast Anticancer Drug Screen. Data for the mlh1 rad18 strain (AID 175). The settings on record: S. cerevisiae mlh1 rad18 strain growth inhibition, active compounds read high. In short, it runs like this:
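In this whole-cell yeast screen, a strain with altered DNA damage repair is challenged with compound, and its growth is measured against matched vehicle-treated controls.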

Where [7] appears, read: at 5.0 µM (retest, dose inferred, filed as 0.5).
Where [8] appears, read: at 50.0 µM (retest, dose inferred, filed as 5.0).

Structures are written as SMILES. About 79,000 compounds went through this panel and 15% of them were active in at least one assay; those are over-represented in the sample as a whole. Values without a mark were called inactive. The source made the active and inactive calls. Rule as the data show it: active = growth inhibition above about 70%; inactive = the rest.

Take `CCOC(=O)/C(=C\c1ccc(C)cc1)C(C)=O`: the growth inhibition in test [1] (setting [7]) was 19%; in test [1] (setting [8]), 89% (active); in test [1] (at 50.0 µM), 91.1% (active); in test [2] (setting [7]) it was -19%; in test [2] (setting [8]), 97% (active); in test [2] (at 50.0 µM), 91.8% (active). The growth inhibition in test [3] (setting [7]) was 24%; in test [3] (setting [8]) it was 95% (active); in test [3] (at 50.0 µM), 93.1% (active); in test [4] (setting [7]), 5%; in test [4] (setting [8]), 89% (active); in test [4] (at 50.0 µM), 84.7% (active). In addition, the growth inhibition in test [5] (setting [7]) is 33%; in test [5] (setting [8]), 98% (active); in test [5] (at 50.0 µM) it was 91.2% (active); in test [6] (setting [7]), 22%; in test [6] (setting [8]), 96% (active); in test [6] (at 50.0 µM), 90.7% (active).
On to `N#C/C(=C\c1cc(Cl)cc(Cl)c1O)C(/C(C#N)=C/c1cc(Cl)cc(Cl)c1O)c1ccc2c(c1)OCO2` (stereo not given), for which the growth inhibition in test [1] (setting [7]) is 64%; in test [1] (setting [8]), 98% (active); in test [1] (at 50.0 µM), 90.8% (active); in test [2] (setting [7]) it was 48%; in test [2] (setting [8]), 99% (active); in test [2] (at 50.0 µM) it was 93.5% (active). In addition, the growth inhibition in test [3] (setting [7]) is 75% (active); in test [3] (setting [8]), 100% (active); in test [3] (at 50.0 µM), 93.2% (active); in test [4] (setting [7]) it was 44%; in test [4] (setting [8]), 97% (active); in test [4] (at 50.0 µM), 91.8% (active). Moreover, the growth inhibition in test [5] (setting [7]) was 74% (active); in test [5] (setting [8]), 99% (active); in test [5] (at 50.0 µM) it was 92.1% (active); in test [6] (setting [7]), 80% (active); in test [6] (setting [8]) it was 99% (active); in test [6] (at 50.0 µM), 90.8% (active).
Turning to `O=C(Nc1ccc(-c2cn3ccccc3n2)cc1)c1cc(Br)ccc1O`, the growth inhibition is 4% in test [1] (setting [7]); 15% in test [1] (setting [8]); -21.6% in test [1] (at 50.0 µM); 5% in test [2] (setting [7]); 7% in test [2] (setting [8]); -28.6% in test [2] (at 50.0 µM). Besides, the growth inhibition in test [3] (setting [7]) was 12%; in test [3] (setting [8]) it was 9%; in test [3] (at 50.0 µM), -13.8%; in test [4] (setting [7]), 33%; in test [4] (setting [8]) it was -9%; in test [4] (at 50.0 µM), 39.9%. Besides, the growth inhibition in test [5] (setting [7]) was 5%; in test [5] (setting [8]) it was 6%; in test [5] (at 50.0 µM), -24.4%; in test [6] (setting [7]), 5%; in test [6] (setting [8]) it was 13%; in test [6] (at 50.0 µM), -29.8%.
Consider `Oc1cccc2ccncc12`, for which the growth inhibition in test [1] (setting [7]) was 7%; in test [1] (setting [8]), 9%; in test [1] (at 50.0 µM) it was 29.3%; in test [2] (setting [7]) it was -14%; in test [2] (setting [8]), 14%; in test [2] (at 50.0 µM), 20.4%. Moreover, the growth inhibition was 3% in test [3] (setting [7]); 16% in test [3] (setting [8]); 22.1% in test [3] (at 50.0 µM); 13% in test [4] (setting [7]); 29% in test [4] (setting [8]); 9.05% in test [4] (at 50.0 µM). In addition, the growth inhibition was 2% in test [5] (setting [7]); 14% in test [5] (setting [8]); 21.1% in test [5] (at 50.0 µM); 2% in test [6] (setting [7]); 43% in test [6] (setting [8]); 58.4% in test [6] (at 50.0 µM).
For the compound `CCCCC(=O)N/N=C(\C)[C@]1(O)Cc2c(O)c3c(c(O)c2[C@@H](OC2CC(N)C(O)C(C)O2)C1)C(=O)c1c(OC)cccc1C3=O` (stereo not given in full), the growth inhibition in test [1] (setting [7]) was 64%; in test [1] (setting [8]) it was 97% (active); in test [1] (at 50.0 µM), 98.7% (active); in test [2] (setting [7]), -12%; in test [2] (setting [8]), 97% (active); in test [2] (at 50.0 µM) it was 99.2% (active). For the same compound, the growth inhibition in test [3] (setting [7]) was 17%; in test [3] (setting [8]) it was 97% (active); in test [3] (at 50.0 µM), 51.5%; in test [4] (setting [7]) it was 8%; in test [4] (setting [8]) it was 89% (active); in test [4] (at 50.0 µM) it was 97.1% (active). For the same compound, the growth inhibition is 15% in test [5] (setting [7]); 98% (active) in test [5] (setting [8]); 98.5% (active) in test [5] (at 50.0 µM); 17% in test [6] (setting [7]); 97% (active) in test [6] (setting [8]); 98.5% (active) in test [6] (at 50.0 µM).
Regarding `Cc1ccc(/C=C/C(=O)/C=C/c2ccc(C)o2)o1`, the growth inhibition is 50% in test [1] (setting [7]); 97% (active) in test [1] (setting [8]); 65.8% in test [1] (at 50.0 µM); 45% in test [2] (setting [7]); 99% (active) in test [2] (setting [8]); 71.3% (active) in test [2] (at 50.0 µM). Moreover, the growth inhibition in test [3] (setting [7]) is 49%; in test [3] (setting [8]), 97% (active); in test [3] (at 50.0 µM) it was 75% (active); in test [4] (setting [7]), 42%; in test [4] (setting [8]), 81% (active); in test [4] (at 50.0 µM), 39%. Besides, the growth inhibition in test [5] (setting [7]) was 47%; in test [5] (setting [8]) it was 68%; in test [5] (at 50.0 µM) it was 75% (active); in test [6] (setting [7]) it was 62%; in test [6] (setting [8]) it was 98% (active); in test [6] (at 50.0 µM), 92.4% (active).
On to `CCCCC(=S)N1CCN(c2ccccc2)CC1`, for which the growth inhibition in test [1] (setting [7]) is -3%; in test [1] (setting [8]) it was -8%; in test [1] (at 50.0 µM) it was 90.3% (active); in test [2] (setting [7]) it was 10%; in test [2] (setting [8]), 12%; in test [2] (at 50.0 µM) it was 62.2%. In addition, the growth inhibition in test [3] (setting [7]) was 5%; in test [3] (setting [8]), 9%; in test [3] (at 50.0 µM) it was 92.1% (active); in test [4] (setting [7]) it was -1%; in test [4] (setting [8]) it was -14%; in test [4] (at 50.0 µM), 14.9%. The growth inhibition is 2% in test [5] (setting [7]); 20% in test [5] (setting [8]); 81.7% (active) in test [5] (at 50.0 µM); -2% in test [6] (setting [7]); -9% in test [6] (setting [8]); 87.8% (active) in test [6] (at 50.0 µM).
As to `C=CCNCCC1CCCCCC1`, the growth inhibition was 7% in test [1] (setting [7]); 97% (active) in test [1] (setting [8]); 96.6% (active) in test [1] (at 50.0 µM); 6% in test [2] (setting [7]); 97% (active) in test [2] (setting [8]); 97.5% (active) in test [2] (at 50.0 µM). Also, the growth inhibition in test [3] (setting [7]) was 7%; in test [3] (setting [8]) it was 98% (active); in test [3] (at 50.0 µM), 49.1%; in test [4] (setting [7]), 5%; in test [4] (setting [8]) it was 96% (active); in test [4] (at 50.0 µM), 8.8%. The growth inhibition in test [5] (setting [7]) is 7%; in test [5] (setting [8]), 97% (active); in test [5] (at 50.0 µM), 97.7% (active); in test [6] (setting [7]), 4%; in test [6] (setting [8]) it was 97% (active); in test [6] (at 50.0 µM), 96.5% (active).
For the compound `CC12CCC(=O)C=C1C=CC1C2CCC2(C)C1CCC21CCC(=O)O1` (stereo not given), the growth inhibition is 11% in test [1] (setting [7]); 99% (active) in test [1] (setting [8]); 74.6% (active) in test [1] (at 50.0 µM); 5% in test [2] (setting [7]); 99% (active) in test [2] (setting [8]); 80.2% (active) in test [2] (at 50.0 µM). For the same compound, the growth inhibition was 7% in test [3] (setting [7]); 99% (active) in test [3] (setting [8]); 84% (active) in test [3] (at 50.0 µM); 2% in test [4] (setting [7]); 99% (active) in test [4] (setting [8]); 24.1% in test [4] (at 50.0 µM). Besides, the growth inhibition in test [5] (setting [7]) is -1%; in test [5] (setting [8]), 99% (active); in test [5] (at 50.0 µM) it was 66.7%; in test [6] (setting [7]) it was 7%; in test [6] (setting [8]), 99% (active); in test [6] (at 50.0 µM) it was 72.8% (active).
For the compound `CC(C)COC(=O)C1C2C=CC(CC2)C1C(=O)OCC(C)C` (stereo not given), the growth inhibition in test [1] (setting [7]) was -13%; in test [1] (setting [8]), 30%; in test [1] (at 50.0 µM), 30.1%; in test [2] (setting [7]) it was -4%; in test [2] (setting [8]) it was 79% (active); in test [2] (at 50.0 µM) it was 18%. For the same compound, the growth inhibition is -1% in test [3] (setting [7]); 19% in test [3] (setting [8]); 29.6% in test [3] (at 50.0 µM); -11% in test [4] (setting [7]); 55% in test [4] (setting [8]); 4.6% in test [4] (at 50.0 µM). Moreover, the growth inhibition in test [5] (setting [7]) is 0%; in test [5] (setting [8]), 82% (active); in test [5] (at 50.0 µM) it was 40.5%; in test [6] (setting [7]), -3%; in test [6] (setting [8]), 86% (active); in test [6] (at 50.0 µM), 46.5%.
